Source: PubChem BioAssay (The Scripps Research Institute Molecular Screening Center)
PAFAH1B2 FP inh – PAFAH1B2 enzyme inhibitors, primary screen, biochemical, fluorescence polarization, human | Platelet-activating factor acetylhydrolase IB subunit alpha2 (Homo sapiens), P68402 | recombinant PAFAH1B2, FP-rhodamine activity probe | inhibition, % at 3.39 µM | actives 1.2% (n = 340,000);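 active = inhibition above the mean of all tested compounds plus 3 SD, cut at about 24% in these data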
Target sequence (P68402 whole entry, looked up): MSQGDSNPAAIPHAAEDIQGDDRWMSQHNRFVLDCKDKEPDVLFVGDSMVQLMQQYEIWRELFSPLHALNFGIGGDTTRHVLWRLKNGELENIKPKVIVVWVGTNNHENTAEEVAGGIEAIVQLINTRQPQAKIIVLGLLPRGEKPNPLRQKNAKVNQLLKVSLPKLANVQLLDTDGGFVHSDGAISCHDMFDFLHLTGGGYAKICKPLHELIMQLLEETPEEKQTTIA
pPAFAH FP inh – pPAFAH enzyme inhibitors, primary screen, biochemical, fluorescence polarization, human | Platelet-activating factor acetylhydrolase (Homo sapiens), Q13093 | recombinant pPAFAH, FP-rhodamine probe fluorescence polarization | inhibition, % at 3.39 µM | actives 1.5% (n = 330,000) | AID 463082, 2010;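 active = inhibition above the mean inhibition across the screen plus 3 SD, cut at about 25% in these data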;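 note: inhibitors block binding of the rhodamine activity-based probe so polarization drops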
PP5 primary – PP5 phosphatase inhibitors, primary screen, biochemical, fluorescence | Serine/threonine-protein phosphatase 5 (Homo sapiens), P53041 | purified PP5c, OMFP substrate fluorescence | inhibition, % at 6.7 µM | actives 0.18% (n = 320,000);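 active = inhibition above the campaign's mean inhibition across all tested compounds plus 3 SD, cut at about 9.5% in these data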
PAFAH2 inh – PAFAH2 enzyme inhibitors, primary screen, biochemical, fluorescence polarization, human. Platelet-activating factor acetylhydrolase 2, cytoplasmic (Homo sapiens), Q99487. recombinant PAFAH2, FP-rhodamine activity probe. inhibition, % at 3.39 µM. actives 0.99% (n = 340,000). AID 492956, 2010;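 active = inhibition above the mean over all tested compounds plus 3 SD, cut at about 30% in these data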;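 note: inhibitors block probe labeling of enzyme so polarization drops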
PP1 counter – PP1-alpha phosphatase inhibitors, primary screen, counter-screen for PP5 inhibitor project, biochemical, fluorescence, OMFP substrate, single point | Serine/threonine-protein phosphatase PP1-alpha catalytic subunit (Homo sapiens), P62136 | actives 0.9% (n = 320,000) | inhibition, % at 6.7 µM | AID 2235, 2010 | purified PP1alpha;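 active = inhibition above the mean inhibition of all tested compounds plus 3 SD, computed separately for each screening campaign, cut at about 15% in these data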
PAFAH1B3 inh – PAFAH1B3 enzyme inhibitors, primary screen, biochemical, fluorescence polarization, human | recombinant PAFAH1B3, FP-rhodamine probe | inhibition, % at 3.39 µM | AID 492972, 2010 | actives 0.28% (n = 340,000) | Platelet-activating factor acetylhydrolase IB subunit alpha1 (Homo sapiens), Q15102;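 active = inhibition above the screen-wide average of all tested compounds plus 3 SD, cut at about 25% in these data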
Target sequence (Q15102 whole entry, looked up): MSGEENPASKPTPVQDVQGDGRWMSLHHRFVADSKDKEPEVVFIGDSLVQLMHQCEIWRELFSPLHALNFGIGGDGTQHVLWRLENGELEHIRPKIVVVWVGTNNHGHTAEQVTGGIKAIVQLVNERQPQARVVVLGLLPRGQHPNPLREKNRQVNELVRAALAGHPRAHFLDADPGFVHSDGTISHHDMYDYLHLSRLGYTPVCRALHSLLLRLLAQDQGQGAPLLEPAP
PAFAH1B3 confirm – PAFAH1B3 enzyme inhibitors, confirmation, biochemical, fluorescence polarization, human | shares compounds with PAFAH1B3 inh | recombinant PAFAH1B3, FP-Rh activity-based probe | inhibition, % at 3.39 µM | actives 30% (n = 390);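 active = average inhibition over triplicate runs above the hit cutoff set in the earlier primary screen, cut at about 25% in these data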
Hits are given with their value; i = inactive; nt = no result shown. Compounds with a hit are over-represented: about 3.4% of the library has one in this group of screens.

SMILES | PAFAH1B2 FP inh | pPAFAH FP inh | PP5 primary | PAFAH2 inh | PP1 counter | PAFAH1B3 inh | PAFAH1B3 confirm
O=C1C=C(O)c2[nH]c(=O)ccc2C1=O | i | nt | nt | i | nt | 53 | i
O=C1C(N2CCOCC2)=C(n2nnc3ccccc32)C(=O)c2ccccc21 | i | i | i | i | i | 51.0 | 33.7
O=C(NC(C(=O)N/N=C/c1cccc2ccccc12)c1n[nH]c(=O)c2ccccc12)c1ccccc1 (stereo unspecified) | i | i | i | i | i | i | nt
CC(C)C(=NO)c1ccccc1 | i | nt | nt | i | nt | i | nt
C/C(Cc1ccccc1)=N\NC(=O)CNC(=O)c1ccc(Cl)cc1Cl | nt | i | i | nt | i | nt | nt
CN(C)CCCCCCCCCCC(=O)/C=N/O | i | i | i | i | i | 26.8 | i
O=C(CCCn1c(=O)oc2ccccc21)NC1CCCCCC1 | nt | i | i | nt | i | nt | nt
COc1ccc(N2CS(=O)CC2=O)cc1 (stereo unspecified) | i | i | i | i | i | 43 | i
CCCn1c(C)c(C(=O)OCC)c(O)c(-c2ccccc2)c1=O | nt | i | i | nt | i | nt | nt
O=C(c1ccc(F)cc1)C1CCN(C(=S)NCC2CCCO2)CC1 (stereo unspecified) | i | i | i | i | i | i | nt
COCCCNC(=S)N1CCCN(c2nc3cc(C)c(C)cc3cc2C#N)CC1 | i | i | i | i | i | 26 | i
Cc1cc(C)c(S(=O)(=O)N2CCCC(C(=O)NCc3ccncc3)C2)c(C)c1 (stereo unspecified) | i | i | i | i | i | i | nt
O=C(OCC(=O)C12CC3CC(CC(C3)C1)C2)c1ccccc1O | i | i | nt | i | nt | i | nt
O=C(O)[C@@H]1[C@H]2C[C@H]3c4[nH]c5ccccc5c4CCN3C[C@@H]2CC[C@@H]1O | i | i | i | i | i | 28 | i
CC(=O)N1CCn2c3c(c(=O)c4cc(C)ccc42)CCC31 (stereo unspecified) | i | i | i | i | i | 41 | i
N#Cc1cc2ccc(N3CCOCC3)cc2cc1C#N | i | i | i | i | i | 60.5 | i
O=C(COC(=O)c1ccc2ccccc2n1)NCc1ccccc1 | i | i | i | i | i | 47 | i
COc1cc(OC)cc(C(=O)OCC(=O)NC(C)CCc2ccccc2)c1 (stereo unspecified) | i | i | i | i | i | i | nt
CCOC(=O)C1=C(C(=O)OCC)N(CC)CCC1=O | i | nt | nt | i | nt | i | nt
CC1=NN(c2nc(-c3ccc(C)cc3)cs2)C(=O)C1N=Nc1cccc(O)c1 (stereo unspecified) | i | i | i | i | i | 26.4 | i
COc1ccc(S(=O)(=O)Nc2ccccc2C(=O)NCc2cccnc2)cc1OC | i | i | i | i | i | i | nt
Cc1sc2nc(CSCC(=O)NC3(C#N)CCCCC3)[nH]c(=O)c2c1C | i | i | i | i | i | i | nt
C=CC(=O)Nc1ccc(Br)cc1 | i | i | i | i | i | 63.4 | 56.6
O=C(CN1C(=O)COc2ccc(Cl)cc21)NC1CC1 | i | i | i | i | i | i | nt
COc1ccc(-n2cnc3c(N)nc(N)nc32)cc1 | i | nt | nt | i | nt | i | nt
Cc1nc(N)sc1-c1csc(Nc2cccc(C(=O)O)c2)n1 | i | nt | nt | i | nt | 29 | i
Cc1ccc(S(=O)(=O)N2CCCCC2)cc1NC(=O)Cn1cnc2c1c(=O)n(C)c(=O)n2C | i | nt | nt | i | nt | i | nt
CCOC(=O)c1ccccc1N1C(=O)CSC1=S | i | i | i | i | i | 38.0 | 37.9
N#CC(C#N)=C1C=C2C=C(N3CCOCC3)CCC2CC1 (stereo unspecified) | i | nt | nt | i | nt | 34 | i
O=C(COC(=O)c1ccc([N+](=O)[O-])s1)NC(c1ccccc1)c1ccccc1 | i | i | i | i | i | 42.4 | i
